# Compounds with a hit are over-represented: about 2.4% of the library has one in this group of screens.
# WRN inhibitor – WRN helicase (human) inhibition; Q14191; WRN helicase unwinding, fluorescent forked duplex, kinetic; Potency, µM (doses to about 114 µM), without a hit: top-dose activity change, negative = inhibition, usual class: inhibitors; 0.46% of 360,000 active; note: potency is the fitted concentration of half-maximal effect; % is set by controls: 0 for no effect and ±100 for the full control effect; nearly all actives have a fitted effect of over 55% in size
#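 Kinetic fluorescence helicase assay: unwinding of a quenched forked DNA duplex (100 nM final) with 2 mM ATP final raises red fluorescence (525/598 nm). Compounds sat 15 min at room temperature with 20 nM WRN beforehand.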
# FEN1 inhibitor – human FEN1 inhibition | P39748 | Recombinant FEN1 flap cleavage, fluorescence, 15 min | Potency, µM (top dose mostly 114 µM), without a hit: at the top dose activity change, negative = inhibition, hits mostly inhibitors | 0.35% of 390,000 active | AID 588795; note: potency is the fitted concentration of half-maximal effect; % is set by controls: 0 for no effect and ±100 for the full control effect; nearly all actives have a fitted effect of over 65% in size
#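 Read-out was taken twice, immediately and after 15 min, following addition of 50 nM substrate to 10 nM FEN1 that had sat with test compound for 15 min at room temperature. Curves came from a four-parameter Hill model.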
# POLB inh – DNA polymerase beta (human) inhibition. P06746. Pol beta primer extension/strand displacement, fluorescence kinetic. Potency, µM (series often up to 114 µM), without a hit: top-dose activity change, negative = inhibition, hits mostly inhibitors. 1.3% of 340,000 active; note: potency is the fitted concentration of half-maximal effect; % is set by controls: 0 for no effect and ±100 for the full control effect
#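 Homogeneous kinetic assay of primer extension and strand displacement by 10 nM Pol beta, preincubated 15 min at room temperature with compound before 50 nM substrate (final) was added. Read at 0 and 10 min; four-parameter Hill fit.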
# Pol kappa inh-1 – blocks human DNA polymerase kappa activity; Q9UBT6; purified Pol kappa, fluorescent DNA synthesis assay, 10 min; Potency, µM (titrated, usually from 107 µM), for the others: at the top dose activity, negative = inhibition, actives largely listed as inhibitors; 0.53% of 400,000 active; note: potency is the fitted concentration of half-maximal effect; % is set by controls: 0 for no effect and ±100 for the full control effect
#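 Activity was followed as the change in fluorescence between reads at 0 and 10 min after starting the reaction with 50 nM substrate. Beforehand, 10 nM polymerase had been preincubated with compound for 15 min at room temperature.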
# POLI inh – blocks human DNA polymerase iota activity | Q9UNA4 | Pol iota fluorescent replication assay, 10 min | Potency, µM (top dose mostly 115 µM), inactives show top-dose activity, negative = inhibition, hits mostly inhibitors | 1% of 390,000 active; note: potency is the fitted concentration of half-maximal effect
# Target sequence (Q9UNA4 whole entry, looked up): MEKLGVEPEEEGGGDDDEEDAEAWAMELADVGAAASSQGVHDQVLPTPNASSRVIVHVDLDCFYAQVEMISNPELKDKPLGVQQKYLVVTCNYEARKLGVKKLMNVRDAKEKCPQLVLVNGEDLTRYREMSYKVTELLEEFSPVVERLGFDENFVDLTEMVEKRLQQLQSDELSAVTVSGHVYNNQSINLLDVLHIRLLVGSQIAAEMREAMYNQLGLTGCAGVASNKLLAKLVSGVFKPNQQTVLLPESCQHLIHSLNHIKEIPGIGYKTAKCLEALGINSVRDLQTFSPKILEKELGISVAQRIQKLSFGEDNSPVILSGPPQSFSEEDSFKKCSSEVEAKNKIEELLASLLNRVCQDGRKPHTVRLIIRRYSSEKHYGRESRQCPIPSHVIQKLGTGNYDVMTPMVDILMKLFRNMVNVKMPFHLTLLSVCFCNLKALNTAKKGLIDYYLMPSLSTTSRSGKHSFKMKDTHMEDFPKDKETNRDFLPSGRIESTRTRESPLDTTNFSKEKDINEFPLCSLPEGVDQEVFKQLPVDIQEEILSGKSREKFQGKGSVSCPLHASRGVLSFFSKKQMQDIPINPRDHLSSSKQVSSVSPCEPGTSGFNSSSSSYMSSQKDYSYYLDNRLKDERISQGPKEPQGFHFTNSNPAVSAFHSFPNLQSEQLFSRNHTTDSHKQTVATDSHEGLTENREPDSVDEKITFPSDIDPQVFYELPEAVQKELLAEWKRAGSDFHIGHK
#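 Pol iota at 10 nM preincubated 15 min with compounds at room temperature; reaction started with fluorescent substrate, 50 nM final. Fluorescence read kinetically at 0 and 10 min; buffer-only wells as negative control.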
# Pol eta inh-1 – inhibitors of human DNA polymerase eta; Potency, µM (series often up to 114 µM), without a hit: at the top dose activity change, negative = inhibition, hits mostly inhibitors; Q9Y253; recombinant Pol eta, fluorescent DNA replication assay; AID 588591; 1.2% of 390,000 active; note: potency is the fitted concentration of half-maximal effect; % is set by controls: 0 for no effect and ±100 for the full control effect
#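 Fluorescent replication assay: 50 nM final substrate added after a 15 min room-temperature compound preincubation with 10 nM enzyme. Signal taken at 0 min and again at 10 min.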
# Pol iota confirm – Inhibitors of human DNA polymerase iota, confirmation. shares compounds with Pol kappa inh-1. Pol iota primer extension, TAMRA/BHQ fluorescence. Potency, µM, hits mostly inhibitors. 77% of 1,500 active. AID 720496; note: potency is the fitted concentration of half-maximal effect
# GALK confirm – galactokinase (human) inhibition, confirmation; shares compounds with Pol eta inh-1; purified GALK, Kinase-Glo ATP depletion luminescence; Potency, µM (series often up to 115 µM), inactives show at the top dose activity, negative = inhibition, most hits filed as inhibitors; 70% of 150 active
# Redox cycling – counter-screen for GALK inhibitors: redox cycling H2O2 generation; shares compounds with Pol eta inh-1; Phenol red-HRP H2O2 redox cycling, absorbance 600 nm; Potency, µM (doses to about 115 µM), for inactives: at the highest dose activity change, negative = H2O2 signal, hits mostly inhibitors; 40% of 150 active; AID 2035
# HEK293 viability – HEK-293 cytotoxicity, GALK inhibitor secondary | 10% of 170 active | Potency, µM (series often up to 46.1 µM), for the others: at the highest dose activity change, negative = cytotoxicity, hits mostly inhibitors | HEK-293 viability, ATP luminescence (CellTiter-Glo), 24/48 h | shares compounds with Pol eta inh-1 | AID 2547; note: potency is the fitted concentration of half-maximal effect; % is set by controls: 0 for no effect and ±100 for the full control effect
# Pol kappa inh-2 – confirmation of human DNA polymerase kappa inhibitors. shares compounds with Pol eta inh-1. purified Pol-kappa, fluorescent strand-displacement substrate. Potency, µM, hits mostly inhibitors. 76% of 920 active. AID 720501; note: potency is the fitted concentration of half-maximal effect
# Pol eta inh-2 – confirmation of human DNA polymerase eta inhibitors. Potency, µM, most hits filed as inhibitors. 64% of 2,600 active. AID 720502. Pol eta primer extension, TAMRA/BHQ fluorescence, 10 min. shares compounds with Pol eta inh-1; note: potency is the fitted concentration of half-maximal effect
# * hit, by the source's call; ? = inconclusive; . = no result shown; [ ] = dose if it differs, or a comment. Calls come from the whole dose curve; as a rule, active = well fitted curve in the direction sought with a large enough effect; inconclusive = small, poorly fitted or top-dose-only effect, or another doubt; inactive = no such curve, though single readings can be large; an effect the other way counts as inactive or inconclusive.
SMILES,WRN inhibitor,FEN1 inhibitor,POLB inh,Pol kappa inh-1,POLI inh,Pol eta inh-1,Pol iota confirm,Pol eta inh-2,others
N#Cc1ccccc1-c1ccc2ncnc(NCc3cccs3)c2c1,.,.,.,-25%[60.1 µM],.,.,.,.,
O=C(c1cc(COc2ccc3ncccc3c2)on1)N1CCCC1,3%,-2%,4%,-19%,14%,-2%,.,.,
O=C(O)c1cccc(-n2cccc2/C=C2/SC(=O)N(CC(=O)N3CCCC3)C2=O)c1,56µM*,1%,10µM*,?,7.9µM*,5µM*,30*,24*,Pol kappa inh-2=9.5*
Cc1nc2ccccn2c1C(=O)N/N=C/c1ccc([N+](=O)[O-])o1,?,?,32µM*,50µM*,11µM*,7.9µM*,60*,34*,
O=C(Nc1nnc(N2CCCCCC2)s1)Nc1ccccc1C(F)(F)F,.,-9%,-1%,-2%,42%,.,.,.,
O=C1C=C(NCc2ccccc2)c2ccccc2C1=O,?,?,?,-9%,1µM*,5.6µM*,42*,85*,GALK confirm=21µM*;Redox cycling=17µM*;HEK293 viability=?
N#Cc1c(-c2ccccc2)nc(SCC(=O)N2c3ccccc3Sc3ccccc32)[nH]c1=O,?,89µM*,25µM*,-14%,?,40µM*,84*,?,GALK confirm=30µM*;Redox cycling=-4%;HEK293 viability=1%
Cn1cccc1C(=O)OCc1nc2ccccc2c(=O)[nH]1,-10%[11.6 µM],-21%,.,71µM*,18µM*,20µM*,47*,?,
COc1ccc2nc(-c3ccccc3)[nH]c(=O)c2c1,3%,-9%,.,-14%,-21%,2%,.,.,
O=C(O)c1cccc(S(=O)(=O)N2CCC(n3nnc4cc(C(F)(F)F)ccc43)CC2)c1,-13%,-19%,46%,-14%,61%,3%,.,.,GALK confirm=?;Redox cycling=-25%;HEK293 viability=2%
O=C(O)c1ccccc1NS(=O)(=O)c1ccc(NNC(=S)Nc2ccc(OC(F)F)cc2)c([N+](=O)[O-])c1,?,?,89µM*,?,?,25µM*,75*,76*,
CCOC(=O)c1[nH]c2c(c1C)C(=O)CC(c1ccco1)C2 (stereo not drawn),?,?,28µM*,56µM*,?,20µM*,67*,60*,
CCN1C(=O)c2cccc3c(S(=O)(=O)NCc4cccnc4)ccc1c23,-18%[57.1 µM],-4%,28%,-2%,13%,-12%,.,.,
CC1CCCCC1NC(=O)CCc1nc2sc3c(c2c(=O)[nH]1)CCCC3 (stereo not drawn),-34%,6%,.,-31%,?,?,.,.,
Cc1ccccc1NC(=O)CN1C(=O)S/C(=C\c2cccn2-c2cccc(C(=O)O)c2)C1=O,?,?,-87%,25µM*,?,3.5µM*,42*,48*,
O=C(O)CN1C(=O)/C(=C\c2cc(Br)ccc2OCc2ccc(Cl)cc2)SC1=S,56µM*,?,?,-3%,-6%,22µM*,?,48*,
CC(C)c1ccc(NC(=O)c2ccc(=O)n(Cc3ccccc3)c2)cc1,.,-16%,-2%,-10%[60.1 µM],1%,-31%,.,.,
COc1cc(S(=O)(=O)NCCc2c(C)[nH]c3ccccc23)c(C)cc1C,.,-9%,2%,-11%,?,-20%,.,.,
CC(C)n1cnc2c(Nc3cccc(Cl)c3)nc(NCCCO)nc21,-2%,?,26%,-23%,-6%,-10%,.,.,
O=C(O)Cc1ccc(NC(=O)c2ccc(NC(=O)c3ccco3)cc2)cc1,-6%[11.6 µM],6%,?,?,45µM*,25µM*,.,43*,
CCOC(=O)c1cc2c(=O)n3ccccc3nc2n(Cc2ccco2)c1=NC(=O)c1ccccc1OCC,-10%,0%,1%,-4%,?,-8%,.,.,
O=C1C(=C(I)I)c2ccccc2-c2ccccc21,?,-16%,.,-9%,?,22µM*,21*,24*,
O=[N+]([O-])c1cccc(S(=O)(=O)Nc2nc3ccccc3nc2Nc2cccc(S(=O)(=O)N3CCCCC3)c2)c1,?,?,?,5%[60.1 µM],11%,?,.,.,
O=c1cc(-c2ccc(O)cc2)oc2cc(O)c(C3OC(CO)C(O)C(O)C3O)c(O)c12 (stereo not drawn),?,?,8.9µM*,40µM*,35µM*,20µM*,34*,24*,
COc1ccc2nc(-n3c(O)c(C4=c5ccccc5=NC4=O)[nH]c3=S)sc2c1,25µM*,32µM*,8.9µM*,?,?,8.9µM*,27*,27*,Pol kappa inh-2=17*
COc1ccc2cc3cc(C(=O)N4CCN(c5ccc(C(C)=O)cc5)CC4)sc3nc2c1Cl,.,-3%,-5%,-4%[60.1 µM],14%,0%,.,.,
CN(Cc1ccco1)c1ncnc2ccc(-c3ccoc3)cc12,.,-22%,.,?,28µM*,-26%,17*,38*,Pol kappa inh-2=17*
COc1cc(C(CCN2CCCC2)c2c(OC)cc(OC)c3c2OC(=O)CC3c2ccc(N(C)C)cc2)cc(OC)c1OC (stereo not drawn),.,5%,.,-2%,8%,.,.,.,
COc1cc(/C=N\NC(=O)c2ccc(=O)[nH]n2)cc(OC)c1OC,-1%,1%,13µM*,50µM*,16µM*,?,30*,48*,
CC(C)(C)c1ccc(C(=O)C[n+]2cccc(Br)c2)cc1,.,-2%,.,-12%,12%,.,.,.,
